The target in experiment [1] is Ferritin light chain (Equus caballus) (UniProt P02791). Description: qHTS Validation Assay for Identification of Novel General Anesthetics (AID 2323). Note: series mostly up to about 77 µM. The method, boiled down:
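Apoferritin from horse spleen (10 uM) was mixed with 1-aminoanthracene at 50% saturation in PBS, then compounds were added. After 10 min at room temperature, fluorescence was read (ex 380 nm, em 535 nm) and normalized to free-probe and complex controls.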

In experiment [2] the target is ATP-dependent DNA helicase Q1 (Homo sapiens) (UniProt P46063). Description: qHTS Validation Assay for Inhibitors of RecQ-Like Dna Helicase 1 (RECQ1) (AID 2353). The method, boiled down:
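RECQ1T1 50 nM; forked duplex (20 bp + 30-nt ss tails) 200 nM, ATP 2 mM final; pH 8.0, 2 mM MgCl2, 2.5 ug/ml poly(dI-dC); 15 min compound preincubation; discontinuous kinetic read over 2 h at RT.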
A general note: In qHTS, concentration-response curves come from the screen itself.

In experiment [3] the target is RecQ-like DNA helicase BLM (Homo sapiens) (UniProt P54132). The experiment in a line: qHTS Validation Assay for Inhibitors of Bloom's syndrome helicase (BLM) (AID 2364). The method, boiled down: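 BLM 50 nM in 25 mM Tris-HCl pH 8.0, 5 mM NaCl, 2 mM MgCl2, 1 mM DTT, 0.01% Tween-20, 2.5 ug/ml poly(dI-dC); 15 min cpd preinc, RT. Start: 200 nM forked DNA + 2 mM ATP (final). TAMRA read, 2 reads 2 h apart.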

Experiment [4] is described as follows: Cytometric Cell-Based qHTS for Inhibitors of the mTORC1 Signaling Pathway in MEF (Tsc2-/-, p53-/-) Cells (AID 2660).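 Note: Tsc2 and p53 null MEFs carrying empty vector with compound for 24 h; percent of cells above a phospho-rpS6 to PI ratio cutoff in each well; series mostly up to about 38 µM.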 In a few lines:
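Immunofluorescence qHTS of rpS6 Ser235/236 phosphorylation: MEFs (Tsc2-/-, p53-/-) treated 24 h, 37 C, in DMEM + 10% FBS. Alexa-488 signal normalized to PI count, referenced to rapamycin (7.5 nM) and DMSO; PI cell number recorded for viability.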

The nature of experiment [5]: High Content Imaging Cell-Based qHTS for Inhibitors of the mTORC1 Signaling Pathway in MEF (Tsc2-/-, p53-/-) Cells (AID 2666).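 Note: percent of cells scored positive for phospho-rpS6 Ser235/236 immunostaining by imaging.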 In a few lines:
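Inhibition of rpS6 phosphorylation is measured by immunofluorescence imaging in empty-vector Tsc2-/-, p53-/- mouse embryonic fibroblasts after 24 hrs compound exposure at 37 degree Celsius. Results are reported as % positive cells per well.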

Experiment [6] in a line: High Content Imaging Cell-Based qHTS for Inhibitors of the mTORC1 Signaling Pathway in MEF Cells (AID 2667).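 Note: Tsc2-/- p53-/- MEFs stably re-expressing wild-type Tsc2 exposed 24 h; series mostly up to about 38 µM.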 In a few lines: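 Fixed-cell imaging of phospho-S6 (Ser235/236, Alexa-488) after 24 hrs of compound treatment at 37 degree Celsius. Signal was normalized to Hoechst, and thresholds from the highest and lowest wells split cells into % active versus % non-active.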

Experiment [7] in a line: Cytometry Cell-Based qHTS for Inhibitors of the mTORC1 Signaling Pathway in MEF cells (AID 2668).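 Note: Tsc2-/- p53-/- mouse embryonic fibroblasts stably re-expressing wild-type Tsc2; percent cells positive for phospho-rpS6 Ser235/236 relative to propidium iodide stain; series mostly up to about 38 µM.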 The method, boiled down:
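Pathway inhibition in WT Tsc2-rescued Tsc2-/-, p53-/- MEFs is measured as the Alexa-488 phospho-rpS6 to propidium iodide intensity ratio after 24 hrs of compound at 37 degree Celsius. PI-stained cell number gives viability.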

The nature of experiment [8]: Validation screen for small molecules that induce DNA re-replication in MCF 10A normal breast cells (AID 463097). Note: nearly all actives have a fitted effect of over 60% in size. The method, boiled down:
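DNA re-replication was detected as a rise in nuclei with elevated Hoechst fluorescence after a 48 hr compound exposure of MCF 10A cells at 37 C.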

Experiment [9] concerns the target Ubiquitin carboxyl-terminal hydrolase 2 (Homo sapiens) (UniProt O75604). Description: qHTS Validation Assay for Inhibitors of Ubiquitin-specific Protease USP2a Using CHOP2 as the Reporter (AID 463106). The method, boiled down: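 Inhibition is expressed relative to NEM as the full-inhibition control, with concentration-response curves classed by fit quality, magnitude and activity. Enzyme (USP2 core, 10nM) meets 25nM Ub-CHOP2 after compound preincubation; readings are taken at 60min.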

Experiment [10] deals with DNA polymerase III PolC-type (Bacillus subtilis (strain 168)) (UniProt P13267). The experiment in a line: qHTS Validation Assay for the Inhibitors of DNA Replication in Gram-Positive Bacteria (AID 485295).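 Note: reconstituted holoenzyme with PolC plus beta clamp SSB and primase; PicoGreen fluorescence of double-stranded DNA made on primed circular M13 template; series mostly up to about 57 µM.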 The method, boiled down:
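Primed replication of single-stranded M13Gori by a four-protein B. subtilis holoenzyme is measured at room temperature. Double-stranded product is quantified by PicoGreen fluorescence after an EDTA stop; inhibition is scaled between DMSO and EDTA controls.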

Experiment [11] deals with Tumor susceptibility gene 101 protein (Homo sapiens) (UniProt Q99816). The experiment in a line: qHTS Validation Assay for Iinhibitors of HIV-1 Budding by Blocking the Interaction of PTAP/TSG101 (AID 485342; calls by dose curve). In a few lines:
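Fluorescence anisotropy measured PTAP-Tsg101 interaction. Final concentrations were 10 uM protein domain and 50 nM labeled peptide, equilibrated 20 min at room temperature.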

The nature of experiment [12]: qHTS Validation Assay to Find Inhibitors of Chronic Active B-Cell Receptor Signaling (AID 485345; active = well fitted curve in the direction sought with a large enough effect in the main read-out, with a control signal flat, not every such curve was filed as active). The method, boiled down: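 TMD8 ABC-DLBCL cells with dox-inducible green luciferase–IκBα fusion and red native luciferase; compounds 46 uM–3 nM, 4 h at 37C with doxycycline in 0.5% FBS IMDM. Green/red ratio normalized to basal and 10 uM MG-132.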
For experiment [13], the target named is Beta-2 adrenergic receptor (Homo sapiens) (UniProt P07550). Description: qHTS validation assay of beta-arrestin-biased ligands of beta2-adrenergic receptor (AID 485366). In a few lines: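 Agonism was measured as beta-arrestin recruitment to recombinant beta2-AR, releasing tTA to drive luciferase. Cells were exposed for 18 hr at 37 degrees C to a series up to 46 microM. %Activity from corrected luminescence gave concentration-response curves.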

A short description of experiment [14]: Quantitative high throughput screen for delayed death inhibitors of the malarial parasite plastid, 96 hour incubation (AID 488745). Note: nearly all actives have a fitted effect of over 70% in size. Note: potency is the fitted concentration of half-maximal effect. The method, boiled down:
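Luciferase-expressing P. falciparum, infected RBCs 2% Hct/0.1% parasitemia (final); 96 h cpd exposure, 37 C, 5% CO2; RPMI 1640 + 0.5% Albumax, bicarbonate, gentamycin. Readout: luminescence loss = growth inhibition.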

Experiment [15] is described as follows: Quantitative high throughput screen for delayed death inhibitors of the malarial parasite plastid, 48 hour incubation (AID 488752). Note: nearly all actives have a fitted effect of over 65% in size. Note: potency is the fitted concentration of half-maximal effect. The method, boiled down:
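Luciferase-expressing P. falciparum in RBCs, 2% Hct, 0.1% parasitemia final; RPMI 1640 + 0.5% Albumax; 48 h, 37 C, 5% CO2; luminescence readout, signal drop = growth inhibition.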

Experiment [16] deals with Thioredoxin reductase 1, cytoplasmic (Rattus norvegicus) (UniProt O89049). The experiment in a line: qHTS Assay for Inhibitors of Mammalian Selenoprotein Thioredoxin Reductase 1 (TrxR1) (AID 488773).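 Note: drop in NADPH fluorescence over an 8 min run after selenite addition; series mostly up to about 57 µM; nearly all actives have a fitted effect of over 40% in size.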 The settings on record: Potency: inhibition. In a few lines: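 Inhibition is scored from the loss of NADPH fluorescence between first and last reads of an 8-min kinetic run. Selenite (400 uM) was the substrate, added after 15 min compound preincubation at room temperature.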

Experiment [17] concerns the target Flap endonuclease 1 (Homo sapiens) (UniProt P39748). The experiment in a line: qHTS Validation Assay for the Inhibitors of Human Flap endonuclease 1 (FEN1) (AID 488816). The method, boiled down: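 Steps: add FEN1 (10 nM reagent) or buffer only; pin compounds; hold 15 min at room temperature; start with substrate, 50 nM final; read at 0 and 15 min; correct, normalize and fit a four-parameter Hill curve.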

The target in experiment [18] is M-phase phosphoprotein 8 (Homo sapiens) (UniProt Q99549). The experiment in a line: qHTS Validation Assay for Inhibitors for MPP8 Chromodomain Interactions with Methylated Histone Tails (AID 488949).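 Note: AlphaScreen signal from MPP8 chromodomain bound to biotinylated H3K9me3 peptide; top concentration of the series differs between compounds; nearly all actives have a fitted effect of over 55% in size.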 In a few lines: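 Disruption of the preformed MPP8–trimethyl-H3K9 peptide complex (both 50 nM, 30 min, RT) is measured after 30 min compound exposure, using AlphaScreen proximity beads; aurintricarboxylic acid titration serves as plate control.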

Experiment [19] deals with ATP-dependent 6-phosphofructokinase (Trypanosoma brucei brucei) (UniProt O15648). Description: qHTS Validation Assay to Find Inhibitors of T. brucei phosphofructokinase (AID 485368). To be noted: outcome: dose series up to 57.5 µM. In a few lines: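 ADP-Glo luminescence, two-step: residual ATP depleted, then ADP converted to ATP for luciferase. Enzyme 1.25 nM, F6P 0.5 mM, ATP 0.1 mM, pH 8.0 TEA buffer, 45 min RT. Curves fitted and classed by quality and efficacy.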

Experiment [20] deals with Thioredoxin reductase 1, cytoplasmic (Rattus norvegicus) (UniProt O89049). Description: qHTS Assay for Substrates of Mammalian Selenoprotein Thioredoxin Reductase 1 (TrxR1) (AID 488772).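 Note: series mostly up to about 57 µM; a drop in NADPH fluorescence below the no-compound background marks a TrxR1 substrate.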 The method, boiled down: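 In this dual-purpose format, potential substrates are identified from the first fluorescence read after selenite addition, not from the 8-minute delta. Rat enzyme is preincubated with NADPH and then with compound at ~22 deg C.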

Inconclusive results are not listed. Active and inactive are the calls of the source. Unless noted, calls come from the whole dose curve; as a rule, active = well fitted curve in the direction sought with a large enough effect; inconclusive = small, poorly fitted or top-dose-only effect, or another doubt; inactive = no such curve, though single readings can be large; an effect the other way counts as inactive or inconclusive.

The text below walks through data of PubChem BioAssay (NCATS).

Chain of Beta-2 adrenergic receptor (Homo sapiens) (P07550 whole entry, looked up): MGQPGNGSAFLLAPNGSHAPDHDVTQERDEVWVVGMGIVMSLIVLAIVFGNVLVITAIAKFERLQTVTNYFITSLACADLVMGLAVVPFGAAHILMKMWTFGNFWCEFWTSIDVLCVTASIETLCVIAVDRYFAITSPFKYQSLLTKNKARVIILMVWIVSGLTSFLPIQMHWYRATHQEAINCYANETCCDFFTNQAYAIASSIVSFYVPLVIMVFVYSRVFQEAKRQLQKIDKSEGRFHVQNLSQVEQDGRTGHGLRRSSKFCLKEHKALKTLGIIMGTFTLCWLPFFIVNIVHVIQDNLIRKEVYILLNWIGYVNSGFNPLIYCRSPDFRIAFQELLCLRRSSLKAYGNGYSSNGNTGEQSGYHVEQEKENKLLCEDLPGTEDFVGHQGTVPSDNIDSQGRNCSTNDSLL
Chain of Ubiquitin carboxyl-terminal hydrolase 2 (Homo sapiens) (O75604 whole entry, looked up): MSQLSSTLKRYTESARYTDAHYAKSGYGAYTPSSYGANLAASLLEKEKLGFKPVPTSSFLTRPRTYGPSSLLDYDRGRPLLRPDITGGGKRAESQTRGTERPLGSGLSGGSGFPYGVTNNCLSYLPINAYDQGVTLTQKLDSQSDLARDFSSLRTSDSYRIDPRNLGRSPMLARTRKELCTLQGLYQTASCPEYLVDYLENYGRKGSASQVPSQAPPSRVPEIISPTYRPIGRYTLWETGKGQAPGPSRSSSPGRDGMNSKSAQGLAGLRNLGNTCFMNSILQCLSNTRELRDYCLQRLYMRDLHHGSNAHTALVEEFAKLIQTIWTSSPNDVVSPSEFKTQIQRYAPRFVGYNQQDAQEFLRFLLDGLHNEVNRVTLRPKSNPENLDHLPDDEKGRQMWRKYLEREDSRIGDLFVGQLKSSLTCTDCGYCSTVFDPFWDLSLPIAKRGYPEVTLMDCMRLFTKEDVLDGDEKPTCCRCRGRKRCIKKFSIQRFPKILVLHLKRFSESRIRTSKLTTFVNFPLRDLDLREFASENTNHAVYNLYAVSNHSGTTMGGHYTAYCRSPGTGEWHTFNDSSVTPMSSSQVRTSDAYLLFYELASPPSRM
Chain of ATP-dependent DNA helicase Q1 (Homo sapiens) (P46063 whole entry, looked up): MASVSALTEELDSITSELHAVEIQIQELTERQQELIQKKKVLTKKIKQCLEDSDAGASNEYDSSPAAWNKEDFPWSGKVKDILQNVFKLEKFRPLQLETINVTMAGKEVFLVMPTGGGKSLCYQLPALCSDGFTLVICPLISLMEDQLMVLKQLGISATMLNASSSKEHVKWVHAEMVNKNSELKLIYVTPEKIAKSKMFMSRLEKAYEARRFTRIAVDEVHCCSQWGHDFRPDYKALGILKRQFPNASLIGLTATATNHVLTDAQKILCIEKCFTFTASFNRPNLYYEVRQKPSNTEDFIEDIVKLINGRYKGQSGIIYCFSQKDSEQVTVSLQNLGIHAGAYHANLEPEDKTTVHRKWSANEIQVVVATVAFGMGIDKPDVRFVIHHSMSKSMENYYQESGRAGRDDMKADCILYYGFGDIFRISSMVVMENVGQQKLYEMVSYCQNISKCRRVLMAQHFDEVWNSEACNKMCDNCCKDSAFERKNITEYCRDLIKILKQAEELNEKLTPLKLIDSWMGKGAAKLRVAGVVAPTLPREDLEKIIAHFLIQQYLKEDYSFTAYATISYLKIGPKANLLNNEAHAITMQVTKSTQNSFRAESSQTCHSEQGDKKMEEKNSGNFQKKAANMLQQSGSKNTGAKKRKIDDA
Chain of Thioredoxin reductase 1, cytoplasmic (Rattus norvegicus) (O89049 whole entry, looked up): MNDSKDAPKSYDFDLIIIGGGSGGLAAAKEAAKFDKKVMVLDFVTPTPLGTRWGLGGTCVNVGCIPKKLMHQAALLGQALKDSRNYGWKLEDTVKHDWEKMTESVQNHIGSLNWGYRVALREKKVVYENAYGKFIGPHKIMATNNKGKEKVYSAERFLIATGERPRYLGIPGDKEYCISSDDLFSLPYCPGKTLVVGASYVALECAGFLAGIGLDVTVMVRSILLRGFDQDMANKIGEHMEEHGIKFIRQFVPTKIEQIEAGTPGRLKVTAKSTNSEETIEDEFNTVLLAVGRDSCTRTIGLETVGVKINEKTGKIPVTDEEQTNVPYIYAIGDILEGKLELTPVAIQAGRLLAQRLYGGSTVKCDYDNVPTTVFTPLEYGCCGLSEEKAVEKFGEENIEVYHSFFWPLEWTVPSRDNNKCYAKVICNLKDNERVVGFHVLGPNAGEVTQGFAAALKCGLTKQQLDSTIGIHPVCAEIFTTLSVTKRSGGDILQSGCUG
Chain of Ferritin light chain (Equus caballus) (P02791 2-175 limits assumed): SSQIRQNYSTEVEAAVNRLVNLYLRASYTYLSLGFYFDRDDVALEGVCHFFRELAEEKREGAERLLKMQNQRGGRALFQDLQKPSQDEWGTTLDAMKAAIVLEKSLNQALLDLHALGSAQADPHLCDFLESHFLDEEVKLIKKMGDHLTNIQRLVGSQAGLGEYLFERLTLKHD
Chain of Flap endonuclease 1 (Homo sapiens) (P39748 whole entry, looked up): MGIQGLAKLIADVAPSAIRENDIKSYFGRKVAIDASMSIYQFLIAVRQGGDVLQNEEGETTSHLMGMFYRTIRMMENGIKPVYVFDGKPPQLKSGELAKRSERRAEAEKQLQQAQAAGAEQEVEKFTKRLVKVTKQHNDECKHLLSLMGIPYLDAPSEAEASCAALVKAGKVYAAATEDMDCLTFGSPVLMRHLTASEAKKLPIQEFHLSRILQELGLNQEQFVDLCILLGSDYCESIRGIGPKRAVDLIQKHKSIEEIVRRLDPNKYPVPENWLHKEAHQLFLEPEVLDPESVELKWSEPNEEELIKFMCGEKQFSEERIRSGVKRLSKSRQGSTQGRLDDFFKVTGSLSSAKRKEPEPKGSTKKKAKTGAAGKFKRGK
Chain of Tumor susceptibility gene 101 protein (Homo sapiens) (Q99816 whole entry, looked up, the tested form may be a part): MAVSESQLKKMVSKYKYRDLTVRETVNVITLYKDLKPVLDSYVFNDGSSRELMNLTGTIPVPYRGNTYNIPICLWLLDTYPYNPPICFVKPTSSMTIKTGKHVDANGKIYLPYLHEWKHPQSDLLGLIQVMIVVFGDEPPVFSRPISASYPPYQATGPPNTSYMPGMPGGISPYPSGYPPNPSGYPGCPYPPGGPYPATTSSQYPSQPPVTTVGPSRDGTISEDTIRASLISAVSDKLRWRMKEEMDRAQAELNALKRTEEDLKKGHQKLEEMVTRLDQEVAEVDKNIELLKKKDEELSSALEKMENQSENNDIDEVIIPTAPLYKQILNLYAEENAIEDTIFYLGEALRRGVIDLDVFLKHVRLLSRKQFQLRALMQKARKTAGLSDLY
Chain of M-phase phosphoprotein 8 (Homo sapiens) (Q99549 whole entry, looked up): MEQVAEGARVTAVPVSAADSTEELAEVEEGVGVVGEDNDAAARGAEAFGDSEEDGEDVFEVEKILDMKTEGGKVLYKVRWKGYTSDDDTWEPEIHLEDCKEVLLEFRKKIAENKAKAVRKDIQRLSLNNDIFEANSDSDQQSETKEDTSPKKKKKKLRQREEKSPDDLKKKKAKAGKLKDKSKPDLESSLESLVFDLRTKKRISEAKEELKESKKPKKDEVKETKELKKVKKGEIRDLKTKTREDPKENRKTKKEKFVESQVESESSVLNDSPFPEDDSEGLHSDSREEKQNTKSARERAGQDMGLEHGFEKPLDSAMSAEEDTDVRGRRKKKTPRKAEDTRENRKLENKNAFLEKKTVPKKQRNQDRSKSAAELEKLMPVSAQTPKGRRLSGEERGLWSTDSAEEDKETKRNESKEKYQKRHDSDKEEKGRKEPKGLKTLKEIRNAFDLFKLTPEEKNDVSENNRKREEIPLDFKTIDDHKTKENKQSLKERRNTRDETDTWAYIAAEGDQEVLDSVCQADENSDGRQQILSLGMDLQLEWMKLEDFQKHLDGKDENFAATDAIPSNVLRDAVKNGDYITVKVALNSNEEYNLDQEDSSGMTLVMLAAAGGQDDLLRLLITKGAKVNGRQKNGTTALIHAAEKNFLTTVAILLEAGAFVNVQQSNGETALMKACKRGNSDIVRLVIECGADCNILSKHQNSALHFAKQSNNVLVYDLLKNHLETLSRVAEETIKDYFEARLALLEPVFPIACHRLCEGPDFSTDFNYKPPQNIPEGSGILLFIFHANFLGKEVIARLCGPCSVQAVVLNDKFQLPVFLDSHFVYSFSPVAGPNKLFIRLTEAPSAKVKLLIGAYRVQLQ
Chain of ATP-dependent 6-phosphofructokinase (Trypanosoma brucei brucei) (O15648 whole entry, looked up): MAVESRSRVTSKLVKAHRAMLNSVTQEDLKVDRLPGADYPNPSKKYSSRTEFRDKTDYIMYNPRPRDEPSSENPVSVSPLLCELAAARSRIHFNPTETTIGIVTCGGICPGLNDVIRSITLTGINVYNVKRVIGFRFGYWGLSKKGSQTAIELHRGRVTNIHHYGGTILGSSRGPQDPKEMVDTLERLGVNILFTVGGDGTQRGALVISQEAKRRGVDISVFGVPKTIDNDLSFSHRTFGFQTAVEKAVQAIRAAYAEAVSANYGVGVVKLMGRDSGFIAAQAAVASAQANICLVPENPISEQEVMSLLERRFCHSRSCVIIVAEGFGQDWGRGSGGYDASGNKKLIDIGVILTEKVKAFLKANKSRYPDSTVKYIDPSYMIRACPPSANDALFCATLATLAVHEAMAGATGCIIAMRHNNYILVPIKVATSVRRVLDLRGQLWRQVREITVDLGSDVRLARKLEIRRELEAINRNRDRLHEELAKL

On to `CCCCNC(=O)NS(=O)(=O)c1ccc(C)cc1`, for which the result in [1], in [4], in experiment [9], in [11] and in [13] was inactive. Further, the Potency result in experiment [2], in [3], in [5], in experiment [6], in [7] and in experiment [8] was “inactive” each time. Besides, the Potency entry in [10], in experiment [12], in experiment [14], in experiment [15], in [16] and in experiment [17] was “inactive” throughout. In addition, in [18], the Potency entry is “inactive”.

As to `CCCN(CCC)C(=O)C(CCC(=O)O)NC(=O)c1ccccc1` (centres undefined), the result in experiment [1], in experiment [4], in experiment [9], in [11] and in experiment [19] was inactive. In addition, the Potency result in experiment [2], in [3], in [5], in experiment [6], in experiment [7] and in experiment [8] was “inactive” in each case. For the same compound, the Potency result in experiment [10], in [12], in experiment [14], in experiment [16], in experiment [17] and in experiment [18] was “inactive” in each case.

Regarding `O=c1[nH]c(=O)n([C@H]2C[C@H](O)[C@@H](CO)O2)cc1Br`, the outcome in experiment [1], in experiment [4], in experiment [9], in [11] and in experiment [13] was inactive. Besides, the Potency result in experiment [2], in experiment [3], in [5], in experiment [6], in experiment [8] and in experiment [10] was “inactive” throughout. Besides, the Potency result in experiment [12], in [14], in experiment [15], in experiment [16], in experiment [17] and in experiment [18] was “inactive” throughout.

For the compound `CC1=NS(=O)(=O)c2cc(Cl)ccc2N1`, the outcome in experiment [1], in experiment [4], in experiment [9], in experiment [11], in [13] and in [20] was inactive. For the same compound, the Potency entry in experiment [2], in experiment [3], in experiment [5], in experiment [6], in [7] and in experiment [8] was “inactive” in each case. In addition, the Potency entry in [10], in experiment [12], in experiment [14], in [15], in experiment [16] and in experiment [17] was “inactive” each time. Besides, the Potency result in experiment [18] was “inactive”.

Take `O=C(CCNNC(=O)c1ccncc1)NCc1ccccc1`: the call in [1], in [4], in experiment [9], in experiment [11], in experiment [13] and in experiment [19] was inactive. Besides, the compound was called inactive in experiment [20]. Also, the Potency entry in experiment [2], in experiment [3], in experiment [5], in experiment [6], in experiment [7] and in experiment [8] was “inactive” each time. In addition, the Potency result in [12], in experiment [14], in experiment [16], in [17] and in experiment [18] was “inactive” in each case.

With `O=C(O)CCCCCCCC(=O)O`, the outcome in experiment [1], in [4], in experiment [9], in [11], in [13] and in experiment [20] was inactive. Besides, the Potency entry in experiment [2], in experiment [3], in experiment [5], in experiment [6], in experiment [7] and in [8] was “inactive” in each case. For the same compound, the Potency entry in [12], in [14], in experiment [15], in [16] and in [17] was “inactive” in each case.

On to `CC(C)[N+](C)(CCOC(=O)C1c2ccccc2Oc2ccccc21)C(C)C`, for which the result in experiment [1], in [4], in experiment [9], in [11] and in [13] was inactive. Besides, the Potency result in [2], in experiment [3], in [5], in experiment [6], in experiment [7] and in experiment [8] was “inactive” in each case. Also, the Potency result in [10], in experiment [12], in experiment [16], in experiment [17] and in experiment [18] was “inactive” throughout. In addition, the Potency in [14] is 3.29 µM (active); in experiment [15], 4.65 µM (active).
